# In the library only some 4.1% were active in any assay of this set; here they are far more common.
# USP2a inh – USP2a (human) protease inhibition | O75604 | USP2a enzymatic assay, qHTS inhibition | Potency, µM (titrated, usually from 38.3 µM), for the others: at the top dose activity change, negative = inhibition, hits mostly inhibitors | 60,000 compounds, 0.1% hits; further: nearly all actives have a fitted effect of over 60% in size
#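 USP2 core (20nM final) preincubated 30 min RT with compound, then Ub-PLA2 20nM and NBD C6-HPC 20uM final added; buffer 20mM Tris-HCl pH 8.0, 2mM CaCl2. Fluorescence Ex 460/Em 535 read at 0 and 2.5 h; normalized to NEM.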
# UbGFP stabilizer – inhibits proteasome, raising ubiquitin-GFP reporter fluorescence; Potency, µM (titrated, usually from 45.9 µM), inactives show at the highest dose activation (GFP accumulation), most hits filed as activators; AID 526; Ubiquitin-GFP reporter cells, proteasome inhibition, GFP fluorescence; response scale: untreated = 0%, 10 µM MG-132 = 100%; 67,000 tested, under 10 active; active means well fitted activation curve with a large enough effect, not every such curve was filed as active; inconclusive means small, poorly fitted or top-dose-only effect, or another doubt; inactive means no such curve, though single readings can be large or run the other way
#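 Reporter cells (U2OS, ubiquitin-G76V-GFP fusion) are plated overnight, then treated 4 hr at 37 °C with compound titrations from 46 uM down to 2.9 nM. Activity is scaled against untreated cells and 10 uM MG-132.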
# PK Bst – pyruvate kinase (B. stearothermophilus) modulation; purified pyruvate kinase, luminescence ATP production; ribose 5-phosphate activator present at AC10; Potency, µM; AID 361; 51,000 compounds, 1.2% hits; in the data active means potency below about 11 µM; inconclusive means mostly about 12 µM to 25 µM;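 the screen sought inhibitors and activators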;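 further: scaled between full activation by ribose 5 phosphate and full inhibition by luteolin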
# HEK293 cAMP cs – raises cAMP in parental HEK293 cells, TSHR agonist counter-screen | parental HEK293 CNG cAMP sensor, membrane potential fluorescence | AID 938 | Potency, µM (titrated, usually from 57.1 µM), for inactives: at the top dose activation, hits mostly activators | 73,000 compounds, 2.5% hits; further: % of control where 0% means no effect; nearly all actives have a fitted effect of over 55% in size
#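 Parental HEK 293 cells stably expressing a cAMP-gated CNG channel were loaded with membrane potential dye containing 100 uM RO 20-1724 for 60 min. Compound added for 30 min; depolarization read as fluorescence intensity at 590 nm.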
# GBA mod – alters purified human glucocerebrosidase activity; P04062; purified enzyme, resorufin glucoside fluorescence (screen aimed at inhibitors), 20 min; Potency, µM; 48,000 compounds, 1.1% hits; AID 360; in the data active means potency below about 15 µM; inconclusive means mostly about 16 µM to 33 µM;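 further: the screen sought inhibitors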
#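 Wild-type enzyme at 0.2 nM final in 50mM citric acid/KH2PO4, 10mM sodium taurocholate, 0.01% tween-20, pH 5.9, with resorufin beta-D-glucopyranoside at 30 uM final. Compounds titrated, 20 min at RT, red fluorescence read; AC50 from titration.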
# TSHR agonist – agonists of human thyroid stimulating hormone receptor | P16473 | HEK293-CNG-TSHR cells (CNG channel as cAMP sensor), membrane potential dye, cAMP | Potency, µM (titrated, usually from 57.1 µM), inactives show at the highest dose activation, actives largely listed as activators | 73,000 compounds, 0.48% hits; active means well fitted activation curve with a large enough effect in the main read-out, with a control signal flat, not every such curve was filed as active; inconclusive means small, poorly fitted or top-dose-only effect, or a change in a side signal; inactive means no such curve, though single readings can be large or run the other way; % of control where 0% means no effect;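 further: the control signal comes from parental cells without the receptor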
# Target sequence (P16473 whole entry, looked up): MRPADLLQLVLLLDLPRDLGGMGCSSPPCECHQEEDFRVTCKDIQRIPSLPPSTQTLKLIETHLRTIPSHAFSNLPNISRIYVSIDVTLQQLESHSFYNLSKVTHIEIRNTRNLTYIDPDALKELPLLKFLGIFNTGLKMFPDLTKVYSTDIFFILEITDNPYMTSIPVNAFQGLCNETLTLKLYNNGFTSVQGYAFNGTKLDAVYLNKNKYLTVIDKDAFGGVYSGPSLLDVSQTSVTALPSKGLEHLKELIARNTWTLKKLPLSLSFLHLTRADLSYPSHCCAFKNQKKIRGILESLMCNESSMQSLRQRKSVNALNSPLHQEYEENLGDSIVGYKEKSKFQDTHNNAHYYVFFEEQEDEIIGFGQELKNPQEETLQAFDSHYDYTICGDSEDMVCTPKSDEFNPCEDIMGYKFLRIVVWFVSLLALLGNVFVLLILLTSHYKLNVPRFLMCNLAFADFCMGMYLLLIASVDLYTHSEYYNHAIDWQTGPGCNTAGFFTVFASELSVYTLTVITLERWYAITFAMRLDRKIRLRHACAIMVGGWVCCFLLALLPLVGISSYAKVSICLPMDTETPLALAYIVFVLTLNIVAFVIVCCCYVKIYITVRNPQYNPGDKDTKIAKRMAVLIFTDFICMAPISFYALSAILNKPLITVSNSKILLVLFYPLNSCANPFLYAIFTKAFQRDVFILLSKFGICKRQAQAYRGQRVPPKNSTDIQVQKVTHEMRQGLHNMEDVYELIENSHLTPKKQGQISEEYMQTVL
#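 HEK 293 cells stably expressing TSHR and a modified CNG channel, with CNG-only parental cells as counterscreen, were preloaded 60 min at room temperature with membrane potential dye containing 100 uM RO 20-1724. Compound exposure was 30 min, and depolarization was read as fluorescence at 590 nm.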
# * marks the source's active call; other numbers are inactive results; i = inactive; ? = inconclusive; / = no result given; [ ] = another dose, or the depositor's remark. Unless noted, the call rests on the fitted dose curve; in most records, active means well fitted curve in the direction sought with a large enough effect; inconclusive means small, poorly fitted or top-dose-only effect, or another doubt; inactive means no such curve, though single readings can be large; an effect the other way counts as inactive or inconclusive. Potency means the concentration at half of the fitted maximal effect.
SMILES,USP2a inh,UbGFP stabilizer,PK Bst,HEK293 cAMP cs,GBA mod,TSHR agonist
Brc1ccc(-c2cnc(-c3cccs3)o2)cc1,-2.9%,3.7%,1.31*,?,>76.9,?
Cc1ccc2cc(C#N)c(NCCNC(=O)C3CC3)nc2c1C,14.4%,0.8%,>57,25.1µM*,>76.9,?
Cc1cccc(Nc2nc(N)nc(CN3CCC(C)CC3)n2)c1C,2.1%,-0.5%,>57,19.6%,12.4*,25.1%
Cc1csc2nc(CSc3nc4ccccc4o3)c(Br)n12,0.4%,-3.8%,?,25.1µM*,>76.9,?
Cc1cc(N2CCN(C)CC2)nc2ccc(NC(=O)c3ccc(Br)o3)cc12,26.7%,11.9%,/,6.3%,2.25*,-2.0%[11.4 µM]
CS(=O)(=O)CCCCN=C=S,-6.7%,/,/,/,/,/
CCN(CC)S(=O)(=O)c1ccc(NC(=O)c2cccc3c2C(=O)N(CCOC)C3)cc1,12.0%,6.6%,>57,9.3%,>76.9,11.0%
Cn1c(=O)c2cn(-c3ccc4c(c3)OCCO4)cc2n(C)c1=O,2.1%,-2.4%,5.65*,5.5%,>76.9,5.8%
CCOC(=O)c1c(NC(=O)Cn2c(C)nc3ccccc32)sc2c1CCC2,33.6%,-1.7%,>57,22.7%,>76.9,25.1µM*
CC(O)c1nc2ccccc2n1Cc1nnc(-c2ccc(Cl)cc2)o1 (centres undefined),19.7%,-1.9%,2.52*,24.9%,>76.9,15.1%
O=C(NCc1ccco1)c1cc(-c2cccnc2)nc2ccccc12,14.5%,7.9%,>57,8.8%,>76.9,20.4%
COc1ccc(-c2nc(N)c3ncn([C@H]4O[C@@H](CO)[C@@H](O)[C@@H]4O)c3n2)cc1,/,-7.7%[9.17 µM],/,-6.8%[11.4 µM],/,-0.8%[11.4 µM]
CCOC(=O)c1c(NC(=O)Cn2nnc3ccccc32)sc2c1CCC(C)C2 (centres undefined),-23.1%,-2.8%,>57,13.5%,>76.9,11.7%
O=C(Nc1nc2ccccc2n1CCOc1ccccc1)c1ccco1,9.0%,-3.7%,>57,25.1µM*,>76.9,?
CC[C@H](C)N(C)C(=O)c1cc2ccccc2c(-c2ccccc2Cl)n1,14.3%,2.6%,/,?,/,25.1µM*
O=C(O)CCC(=O)c1ccc2c(c1)OCCO2,/,-5.6%,/,20µM*,/,?
COc1ccc2[nH]c3nc(SCc4nnc(-c5ccccc5)o4)nnc3c2c1,28.7%,0.8%,>57,18.7%,i,8.0%
C=CCn1c(SCC(=O)c2ccccc2)nnc1-c1cc2ccccc2o1,3.0%,2.0%,>57,31.6µM*,>76.9,?
Cc1ncn(-c2ccccc2O)c1C,/,2.8%[9.17 µM],/,-2.7%[11.4 µM],/,-3.5%[11.4 µM]
O=C(Nc1ccc2c(c1)OCCO2)c1ccc(Cl)c(S(=O)(=O)N2CCOCC2)c1,18.3%,-5.7%,>57,?,>76.9,?
S=C1N[C@H](c2ccccc2)N[C@H](c2ccccc2)S1,/,-8.2%[9.17 µM],/,-54.4%[11.4 µM],/,?
O=C1C=C(NCc2ccco2)C2(CCCCC2)O1,-1.2%,29.4%,/,?,/,?
Cc1cc(NC(=O)c2cc(-c3ccncc3)nc3c(C)cccc23)no1,52.6%,0.0%,>57,31.6µM*,>76.9,?
COc1cc(-c2nnc3sc(-c4cccs4)nn23)cc(OC)c1OC,17.1%,-7.1%,2.79*,-4.4%,>76.9,12.3%
CC1=C(C(=O)OCC2CCCO2)C(c2ccncc2)C2=C(CC(C)(C)CC2=O)N1 (centres undefined),4.0%,-9.5%,>57,3.98µM*,>76.9,?
SMILES,USP2a inh,UbGFP stabilizer,PK Bst,HEK293 cAMP cs,GBA mod,TSHR agonist
CCOC(=O)c1[nH]c(C)c(C(=O)NC2CCCC2)c1C,/,0.0%,/,25.1µM*,/,?
Cc1cc2ccc(C)c(C)c2nc1SCC#N,-1.9%,-1.2%,>57,20µM*,>76.9,?
COc1cc(=O)n(C)c2c(OC[C@@H](O)C(C)(C)O)cccc12,-9.0%[17.1 µM],6.6%[20.5 µM],/,?,/,?
Cc1c(C#N)c2ccccc2n1CC(=O)N1CCc2ccccc2C1,/,6.2%,/,?,/,?
CN(C)c1nc(Oc2ccc(C(=O)OCC(=O)Nc3ccccc3)cc2)nc(N(C)C)n1,41.7%[7.66 µM],14.8%[9.17 µM],/,3.16µM*,/,?
Cc1cccc(Cl)c1NC[C@H](O)CN1CCN(C)CC1,/,-4.0%[9.17 µM],/,0.2%[11.4 µM],/,4.3%[11.4 µM]
COC(=O)NC(CC(C)=O)c1ccccc1 (centres undefined),/,/,/,1.7%[11.4 µM],/,-2.3%[11.4 µM]
COc1cccc(OC)c1-c1nnc(-c2cn(C)c3ccccc23)o1,6.5%,-5.9%,>57,20µM*,>76.9,?
COc1ccccc1N1CCN(CCN(C(=O)c2ccc(I)cc2)c2ccccn2)CC1,/,-2.0%,/,?,/,?
c1ccc(Cn2nnnc2C(c2cccs2)N2CCc3ccccc3C2)cc1 (centres undefined),26.5%,0.0%,>57,10µM*,>76.9,?
CN1CCN(c2ccc(NC(=O)c3ccc4c(c3)OCO4)cc2)CC1,13.0%,-3.4%,/,-6.4%,>76.9,-8.4%
CN(C)/C=C/C(=O)c1nnn(C2CCCCC2)c1NC1CCCCC1,35.3%,-13.0%,/,15.8µM*,/,?
Nc1nc(CN2CCN(c3ccccc3)CC2)nc(N2CCCc3ccccc32)n1,35.2%,17.6%,>57,?,?,?
CCN1C(=S)SC(=O)C1=C1C=C(C)N(CCOC)C(C)=C1,-5.7%,5.9%,/,72.4%,14.8*,?
CCCC(c1nnnn1Cc1cccs1)N1CCN(c2ccc(OC)cc2)CC1 (centres undefined),-4.9%,7.4%,>57,?,>76.9,?
COc1ccc(C(=O)/C=C/N2CCCCC2)cc1OC,37.6%[7.66 µM],23.9%[9.17 µM],/,-1.1%[11.4 µM],/,9.8%[11.4 µM]
COC(=O)CSc1nnc(-c2cccs2)n1-c1ccc(Cl)cc1,27.4%,0.0%,>57,22.9%,/,17.0%
C=C(c1cccc2ccccc12)P(=O)(O)O,-4.2%,0.0%,0.175*,10.8%,>76.9,10.2%
COc1ccccc1Nc1nc(N)nc(CN2CCN(c3ccccc3)CC2)n1,30.8%,-4.4%,>57,27.0%,6.8*,14.5%
CCN(CC)S(=O)(=O)c1ccc(NC(=O)Cn2c(=O)oc3ccccc32)cc1,8.3%,4.9%,>57,-5.6%,8.47*,-4.0%
CN(C)Cc1ccccc1-c1cc(Nc2ccccc2)ncn1,-1.7%,-4.2%,/,29.4%,/,23.2%
CCc1ccccc1NS(=O)(=O)c1ccc(SC)cc1,3.6%,-2.9%,/,14.6%,>76.9,25.1µM*
Fc1ccccc1OCCSc1nnnn1-c1ccccc1,-9.3%,3.6%,/,29.9%,>76.9,/

# Source: PubChem BioAssay (National Center for Advancing Translational Sciences (NCATS))
